Experimental data from PubChem BioAssay (EPA / NIEHS).
Records with an inconclusive call do not appear. Active and inactive are the calls of the source. The calls were made as follows, unless noted: active = hit-call score of the fitted dose curve at least 0.9, where 1 is the maximum; inactive = score below 0.9.

Test: APR_HepG2_CellCycleArrest_1hr: Apredica 1-hour HepG2 Assay for Cell Cycle Arrest (AID 2282666)
Settings: high-content imaging, actives raise or lower the signal
Outline: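 HepG2 cells exposed for 1 h to 0.39–200 uM compound (0.5% DMSO). Fixed, Hoechst-stained nuclei imaged by ArrayScan; DNA content quantified by Cell Cycle analysis; bidirectional fit against DMSO.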

SMILES	outcome	AC50
CCSC(=O)N1CCCCCC1	inactive	
COP(=O)(OC)O/C(C)=C/C(=O)N(C)C	inactive	
C=CCOC(=O)C(C)(C)OC(=O)c1cc(-n2c(=O)cc(C(F)(F)F)n(C)c2=O)ccc1Cl	inactive	
CN=C=S	inactive	
Nc1c(Cl)c(F)nc(OCC(=O)O)c1Cl	inactive	
Cc1cc(C)nc(Nc2ccccc2)n1	inactive	
Clc1nc(Cl)nc(Nc2ccccc2Cl)n1	inactive	
O=P(O)(O)CCCl		71.3 nM (active)
CNC(=O)N(C)c1nnc(C(C)(C)C)s1	inactive	
COCC(C)N(C(=O)CCl)c1c(C)csc1C (configuration not stated)	inactive	
CCOC(=O)C(C)OC(=O)c1cc(Oc2ccc(C(F)(F)F)cc2Cl)ccc1[N+](=O)[O-] (configuration not stated)	inactive	
COC(=O)c1c(C(F)F)nc(C(F)(F)F)c(C2=NCCS2)c1CC(C)C	inactive	
CC(C)Oc1cccc(NC(=O)c2ccccc2C(F)(F)F)c1	inactive	
CN/C(=N\[N+](=O)[O-])NCc1cnc(Cl)s1	inactive	
Cn1c(-c2ccccc2)cc(-c2ccccc2)[n+]1C	inactive	
CC(C)C1(C)N=C(c2ncccc2C(=O)O)NC1=O (configuration not stated)	inactive	
N#CN=C1SCCN1Cc1ccc(Cl)nc1	inactive	
CCCCOCN(C(=O)CCl)c1c(CC)cccc1CC	inactive	

SMILES	outcome	AC50
CC(C)Nc1nc(Cl)nc(NC(C)C)n1	inactive	
COC(=O)NC(=S)Nc1ccccc1NC(=S)NC(=O)OC	inactive	
CCNP(=S)(OC)O/C(C)=C/C(=O)OC(C)C (configuration not stated)	inactive	
CS(=O)(=O)c1ccc(C(=O)C2C(=O)CCCC2=O)c([N+](=O)[O-])c1	inactive	
COC(=O)NS(=O)(=O)c1ccc(N)cc1	inactive	
CNC(=O)Oc1cccc2ccccc12	inactive	
CCCCC(C#N)(Cn1cncn1)c1ccc(Cl)cc1 (configuration not stated)	inactive	
COC(=O)N(C(=O)N1CO[C@@]2(C(=O)OC)Cc3cc(Cl)ccc3C2=N1)c1ccc(OC(F)(F)F)cc1	inactive	
CCNC(=O)NC(=O)C(C#N)=NOC		39.1 nM (active)
Nc1c(Cl)c(Cl)nc(C(=O)O)c1Cl	inactive	
CCCCC(O)(Cn1cncn1)c1ccc(Cl)cc1Cl (configuration not stated)	inactive	
Cc1c(COC(=O)[C@@H]2[C@H](/C=C(\Cl)C(F)(F)F)C2(C)C)cccc1-c1ccccc1	inactive	
CO/N=C(/C1=NOCCO1)c1ccccc1Oc1ncnc(Oc2ccccc2Cl)c1F	inactive	
O=C1C2CC=CCC2C(=O)N1SC(Cl)(Cl)Cl (configuration not stated)	inactive	
CC(C)=CC1C(C(=O)OCc2coc(Cc3ccccc3)c2)C1(C)C (configuration not stated)	inactive	
CCOc1cc(C(C)(C)C)ccc1C1COC(c2c(F)cccc2F)=N1 (configuration not stated)	inactive	
CC(C)N1C(=O)c2ccccc2NS1(=O)=O		59.2 nM (active)
O=C(Nc1ccccc1-c1ccc(Cl)cc1)c1cccnc1Cl	inactive	

Test: ACEA_ER_80hr: ACEA Biosciences xCELLigence Real-Time Cell Analysis on Estrogen Receptor Agonism for Proliferation (AID 2282667; active = hit-call score of the fitted dose curve at least 0.9, where 1 is the maximum)
Settings: T47D proliferation, impedance (xCELLigence), 80 h
Outline: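 Cell-growth kinetics were measured by impedance in T47D cells treated continuously with compound (top 100 uM final, 1:4 steps, 8 points). Activity at 80 h was scored as signal gain over the DMSO baseline.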

SMILES	outcome	AC50
CCSC(=O)N1CCCCCC1	inactive	
COP(=O)(OC)O/C(C)=C/C(=O)N(C)C	inactive	
C=CCOC(=O)C(C)(C)OC(=O)c1cc(-n2c(=O)cc(C(F)(F)F)n(C)c2=O)ccc1Cl	inactive	
CN=C=S	inactive	
Nc1c(Cl)c(F)nc(OCC(=O)O)c1Cl	inactive	
Cc1cc(C)nc(Nc2ccccc2)n1	inactive	
Clc1nc(Cl)nc(Nc2ccccc2Cl)n1	inactive	
O=P(O)(O)CCCl	inactive	
CNC(=O)N(C)c1nnc(C(C)(C)C)s1	inactive	
COCC(C)N(C(=O)CCl)c1c(C)csc1C (configuration not stated)	inactive	
CCOC(=O)C(C)OC(=O)c1cc(Oc2ccc(C(F)(F)F)cc2Cl)ccc1[N+](=O)[O-] (configuration not stated)	inactive	
COC(=O)c1c(C(F)F)nc(C(F)(F)F)c(C2=NCCS2)c1CC(C)C	inactive	
CC(C)Oc1cccc(NC(=O)c2ccccc2C(F)(F)F)c1	inactive	
CN/C(=N\[N+](=O)[O-])NCc1cnc(Cl)s1	inactive	
Cn1c(-c2ccccc2)cc(-c2ccccc2)[n+]1C		2110 nM (active)
CC(C)C1(C)N=C(c2ncccc2C(=O)O)NC1=O (configuration not stated)	inactive	
N#CN=C1SCCN1Cc1ccc(Cl)nc1	inactive	
CCCCOCN(C(=O)CCl)c1c(CC)cccc1CC	inactive	

SMILES	outcome	AC50
CC(C)Nc1nc(Cl)nc(NC(C)C)n1	inactive	
COC(=O)NC(=S)Nc1ccccc1NC(=S)NC(=O)OC	inactive	
CCNP(=S)(OC)O/C(C)=C/C(=O)OC(C)C (configuration not stated)	inactive	
CS(=O)(=O)c1ccc(C(=O)C2C(=O)CCCC2=O)c([N+](=O)[O-])c1	inactive	
COC(=O)NS(=O)(=O)c1ccc(N)cc1	inactive	
CNC(=O)Oc1cccc2ccccc12	inactive	
CCCCC(C#N)(Cn1cncn1)c1ccc(Cl)cc1 (configuration not stated)	inactive	
COC(=O)N(C(=O)N1CO[C@@]2(C(=O)OC)Cc3cc(Cl)ccc3C2=N1)c1ccc(OC(F)(F)F)cc1	inactive	
CCNC(=O)NC(=O)C(C#N)=NOC	inactive	
Nc1c(Cl)c(Cl)nc(C(=O)O)c1Cl	inactive	
CCCCC(O)(Cn1cncn1)c1ccc(Cl)cc1Cl (configuration not stated)	inactive	
Cc1c(COC(=O)[C@@H]2[C@H](/C=C(\Cl)C(F)(F)F)C2(C)C)cccc1-c1ccccc1	inactive	
CO/N=C(/C1=NOCCO1)c1ccccc1Oc1ncnc(Oc2ccccc2Cl)c1F		10500 nM (active)
O=C1C2CC=CCC2C(=O)N1SC(Cl)(Cl)Cl (configuration not stated)	inactive	
CC(C)=CC1C(C(=O)OCc2coc(Cc3ccccc3)c2)C1(C)C (configuration not stated)	inactive	
CCOc1cc(C(C)(C)C)ccc1C1COC(c2c(F)cccc2F)=N1 (configuration not stated)	inactive	
CC(C)N1C(=O)c2ccccc2NS1(=O)=O	inactive	
O=C(Nc1ccccc1-c1ccc(Cl)cc1)c1cccnc1Cl	inactive	
